Here are results for 17 compounds from PubChem BioAssay.

A number with no mark means an inactive call. Calls of active or inactive are those of the source.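 Rule for the calls, unless noted: active = compound that reduces growth-factor-driven endothelial tube area in a mixed cell culture, no cutoff stated; inactive = the rest.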 Starred links: 1 amine or outer side, 2 acyl side, 3 side chain; linkers in the order of their positions; H or OH if unused. Positions of bridges follow the written chain, without caps; N, C: chain ends. Non-standard residues stand in square brackets, D forms with d. Residues, ends and D or L forms follow the SMILES beside them. Chains are numbered I, II in the order given. Actinocin(9to1) = Cc1c2oc3c(C)ccc(C(=O)[*:1])c3nc-2c(C(=O)[*:2])c(N)c1=O; NMeV = CN[C@H](C(=O)O)C(C)C; Sar = CNCC(=O)O

A short description of experiment [1]: stimulators of insulin release from INS-1E, primary screen, cell-based, 5 mM glucose, NPC library (AID 1117329;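 active = compound raises insulin release from rat beta cells at 5 mM glucose, no numeric limit stated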). To be noted: rat INS-1E insulin secretion, at 10 µM, hits give high values.
Experiment [2] is described as follows: growth inhibition of GSK3B-pretreated HCT116 cells – cell-based, CellTiter-Glo, 0.2 to 20 µM (AID 1117336;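 active = compounds lowering colon cancer cell viability after pretreatment blocking the GSK3B kinase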). The following applies: HCT116 viability after GSK3B inhibitor, at 20 µM, hits give high values.
Experiment [3] in a line: inhibition of endothelial tube formation, primary screen, imaging, VEGF stimulated, CD31 staining, tube area, NPC library (AID 1117340). The following applies: VEGF-stimulated ADSC/ECFC co-culture, at 10 µM, hits give high values.
Experiment [4] can be described thus: GLP1 release stimulators, primary, NCI-H716, NPC library (AID 1117341;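 active = compound raises GLP1 secretion from the human gut endocrine cells, with no numeric limit stated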). The following applies: NCI-H716 cells, at 10 µM, hits give high values.
The nature of experiment [5]: HCT116 colon cancer cell growth inhibition, primary screen, CellTiter-Glo luminescence, NPC library (AID 1117342;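 active = compounds that lower survival of HCT116 colon cancer cells in the luminescence readout, no numeric limit stated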). The following applies: at 20 µM (top of the series). Background: In ATP-based viability assays light output follows the ATP content of the culture.
A short description of experiment [6]: reduced SW480 viability measured with CellTiter-Glo, NPC library, primary (AID 1117343;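 active = compounds that lower viability of the colon cancer cells in the luminescence readout, with no numeric limit stated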). To be noted: CellTiter-Glo luminescence; at 20 µM (top of the series).
Experiment [7] can be described thus: NPC library primary testing for decreased DLD-1 cell viability via CellTiter-Glo (AID 1117346;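 active = compounds that lower survival of DLD-1 colon cancer cells in the luminescence readout, no cutoff given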). To be noted: DLD-1 viability, CellTiter-Glo luminescence; at 20 µM (top of the series).
Experiment [8] has as its target 6-phosphogluconate dehydrogenase, decarboxylating (Homo sapiens) (UniProt P52209). The experiment in a line: inhibition of human phosphogluconate dehydrogenase – biochemical, recombinant enzyme, NADPH absorbance, primary screen (AID 1159550;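 active = at least 20% inhibition of 6-phosphogluconate dehydrogenase activity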). To be noted: recombinant 6PGD, NADPH absorbance 341 nm; at 10 µM; hits give high values.

What is called inhibition is the drop in the measured response relative to a control, in per cent.

Sequence of 6-phosphogluconate dehydrogenase, decarboxylating (Homo sapiens) (P52209 whole entry, looked up): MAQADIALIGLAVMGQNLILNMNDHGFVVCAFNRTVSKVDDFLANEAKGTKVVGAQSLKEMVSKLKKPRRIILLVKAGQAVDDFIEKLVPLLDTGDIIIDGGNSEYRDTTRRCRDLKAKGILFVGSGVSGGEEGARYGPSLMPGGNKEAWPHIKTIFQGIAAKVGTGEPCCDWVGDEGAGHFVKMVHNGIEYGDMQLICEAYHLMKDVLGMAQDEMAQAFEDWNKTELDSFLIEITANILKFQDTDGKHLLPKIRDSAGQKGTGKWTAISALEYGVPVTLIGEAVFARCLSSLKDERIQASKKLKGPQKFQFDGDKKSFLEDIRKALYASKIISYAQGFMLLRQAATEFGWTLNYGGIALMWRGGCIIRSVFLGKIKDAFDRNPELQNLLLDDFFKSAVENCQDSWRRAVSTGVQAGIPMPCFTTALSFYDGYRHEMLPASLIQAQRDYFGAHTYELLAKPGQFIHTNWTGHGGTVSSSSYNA

Regarding `COc1ccc(CCN(C)CCCC(C#N)(c2ccc(OC)c(OC)c2)C(C)C)cc1OC` (stereo unspecified), the insulin secretion stimulation in experiment [1] was 6.3%. Further, the viability decrease in experiment [2] was -4.2%. For the same compound, the tube area decrease in experiment [3] is -13.1%. The GLP1 secretion stimulation in experiment [4] was -4%. Moreover, the inhibition of viability in experiment [5] was 27.3%. In addition, the viability decrease (inhibition) was 20.2% in experiment [6] and -13.8% in experiment [7]. In addition, in experiment [8], the inhibition is 10.8%.

On to `COC(=O)Nc1nc2ccc(Sc3ccccc3)cc2[nH]1`, for which the insulin secretion stimulation in experiment [1] was 1.1%. Also, the viability decrease in experiment [2] was 48% (active). Moreover, in experiment [3], the tube area decrease is 103% (active). In experiment [4], the GLP1 secretion stimulation is 48.3% (active). Also, the inhibition of viability in experiment [5] is 94.4% (active). For the same compound, the figures for the viability decrease (inhibition) in experiment [6] and in experiment [7] were 81.8% (active) and 45.8% (active), respectively. The inhibition in experiment [8] is 10.3%.

Take `COc1ccc2[nH]cc(CCNC(C)=O)c2c1`: the insulin secretion stimulation in experiment [1] is -2.5%. The viability decrease in experiment [2] is -6.45%. Also, the tube area decrease in experiment [3] was -3.4%. Besides, the GLP1 secretion stimulation in experiment [4] is 4.5%. For the same compound, in experiment [5], the inhibition of viability was -6.9%. Besides, the values for the viability decrease (inhibition) in experiment [6] and in experiment [7] were 20.8% and 7.55%, respectively. Also, the inhibition in experiment [8] is 6.51%.

`CC(=O)OCC1=C(C(=O)O)N2C(=O)[C@@H](NC(=O)CSc3ccncc3)[C@H]2SC1`: the insulin secretion stimulation in experiment [1] is 0.9%. Besides, in experiment [2], the viability decrease was 14.8%. In experiment [3], the tube area decrease is -9.7%. The GLP1 secretion stimulation in experiment [4] was -1.1%. In addition, the inhibition of viability in experiment [5] was 5.07%. The viability decrease (inhibition) in experiment [6] is 13.8%; in experiment [7], -15.1%. Further, in experiment [8], the inhibition is 3.03%.

In the case of `CCN(CC)CCNC(=O)c1ccc(NC(C)=O)cc1`, the insulin secretion stimulation in experiment [1] is 0.3%. The viability decrease in experiment [2] was 23%. In experiment [3], the tube area decrease is 23.1%. In addition, in experiment [4], the GLP1 secretion stimulation is 1.6%. Moreover, the inhibition of viability in experiment [5] is 18.3%. Further, the viability decrease (inhibition) in experiment [6] was 25.6%; in experiment [7], 19.5%. Also, in experiment [8], the inhibition was 3.51%.

Take `CC(=O)OCC(COC(C)=O)OC(C)=O`: in experiment [1], the insulin secretion stimulation was 0.7%. In experiment [2], the viability decrease was -25.5%. In addition, in experiment [3], the tube area decrease is -8.3%. The GLP1 secretion stimulation in experiment [4] was 0.1%. In addition, the inhibition of viability in experiment [5] was -1.2%. For the same compound, the viability decrease (inhibition) in experiment [6] was -5.5%; in experiment [7], -3.8%. The inhibition in experiment [8] is 1.31%.

Take `Clc1ccccc1C(c1ccccc1)(c1ccccc1)n1ccnc1`: the insulin secretion stimulation in experiment [1] was 0.9%. For the same compound, in experiment [2], the viability decrease was 110% (active). Moreover, the tube area decrease in experiment [3] is 73.1% (active). The GLP1 secretion stimulation in experiment [4] is 29.1% (active). In addition, in experiment [5], the inhibition of viability is 113% (active). The viability decrease (inhibition) is 132% (active) in experiment [6] and 101% (active) in experiment [7]. The inhibition in experiment [8] was -6.11%.

As to `NC(=O)NC1NC(=O)NC1=O` (stereo unspecified), the insulin secretion stimulation in experiment [1] was -2.3%. In experiment [2], the viability decrease is -10.1%. The tube area decrease in experiment [3] was 1.2%. Further, the GLP1 secretion stimulation in experiment [4] is -1.2%. In experiment [5], the inhibition of viability is 8%. Also, the viability decrease (inhibition) in experiment [6] was 0.3%; in experiment [7] it was -6.65%. The inhibition in experiment [8] was 4.15%.

Consider `Oc1c(Cl)cc(Cl)c(Cl)c1Cc1c(O)c(Cl)cc(Cl)c1Cl`, for which the insulin secretion stimulation in experiment [1] was -3.4%. In addition, the viability decrease in experiment [2] is 117% (active). Further, the tube area decrease in experiment [3] is 108% (active). Further, the GLP1 secretion stimulation in experiment [4] was 17.4%. Also, the inhibition of viability in experiment [5] is 124% (active). The viability decrease (inhibition) in experiment [6] is 149% (active); in experiment [7], 101% (active). In addition, the inhibition in experiment [8] was -10.3%.

In the case of `C[C@@](Cc1ccc(O)c(O)c1)(NN)C(=O)O`, the insulin secretion stimulation in experiment [1] was 0.3%. Further, the viability decrease in experiment [2] was 48.3%. For the same compound, in experiment [3], the tube area decrease is -3.9%. The GLP1 secretion stimulation in experiment [4] was -1.3%. Further, the inhibition of viability in experiment [5] is 27.4%. Besides, the viability decrease (inhibition) in experiment [6] is 88.8% (active); in experiment [7], 11.7%. In experiment [8], the inhibition is -4.83%.

For `CC(N)CCCC(C)(C)O` (stereo unspecified), the insulin secretion stimulation in experiment [1] was 0.6%. Moreover, the viability decrease in experiment [2] is -36.1%. Also, the tube area decrease in experiment [3] is -13.2%. For the same compound, in experiment [4], the GLP1 secretion stimulation was -1.9%. Further, the inhibition of viability in experiment [5] was -2.33%. Also, the viability decrease (inhibition) in experiment [6] was 13%; in experiment [7] it was -0.1%. Besides, the inhibition in experiment [8] was -2.18%.

In the case of `CC1(C)S[C@@H]2[C@H](NC(=O)[C@H](N)c3ccccc3)C(=O)N2[C@H]1C(=O)O`, the insulin secretion stimulation in experiment [1] was -0.2%. In addition, in experiment [2], the viability decrease is -19%. For the same compound, the tube area decrease in experiment [3] was 16.3%. Moreover, the GLP1 secretion stimulation in experiment [4] was 1.2%. The inhibition of viability in experiment [5] is -2.8%. The viability decrease (inhibition) in experiment [6] was -8.7%; in experiment [7] it was -9.6%. The inhibition in experiment [8] is 9.14%.

For the compound `Cc1c2oc3c(C)ccc(C(=O)N[C@@H]4C(=O)N[C@H](C(C)C)C(=O)N5CCC[C@H]5C(=O)N(C)CC(=O)N(C)[C@@H](C(C)C)C(=O)O[C@@H]4C)c3nc-2c(C(=O)N[C@@H]2C(=O)N[C@H](C(C)C)C(=O)N3CCC[C@H]3C(=O)N(C)CC(=O)N(C)[C@@H](C(C)C)C(=O)O[C@@H]2C)c(N)c1=O` (I: T[dV]P[Sar][NMeV] / II: T[dV]P[Sar][NMeV]; ester I:1-I:C, II:1-II:C; linker I:N-II:N via Actinocin(9to1)), in experiment [1], the insulin secretion stimulation was 1%. For the same compound, the viability decrease in experiment [2] was -75.8% (active). Further, the tube area decrease in experiment [3] is 110% (active). For the same compound, the GLP1 secretion stimulation in experiment [4] is 1.9%. For the same compound, the inhibition of viability in experiment [5] is 37.8% (active). In addition, the values for the viability decrease (inhibition) in experiment [6] and in experiment [7] were 70.6% (active) and 69.3% (active), respectively. In addition, the inhibition in experiment [8] was -6.87%.

In the case of `Nc1ncnc2nc[nH]c12`, the insulin secretion stimulation in experiment [1] is -0.3%. In experiment [2], the viability decrease was -4.6%. Moreover, in experiment [3], the tube area decrease was -30.5%. In addition, the GLP1 secretion stimulation in experiment [4] was -1.7%. The inhibition of viability in experiment [5] is -30.2%. The viability decrease (inhibition) in experiment [6] is -59.6%; in experiment [7], -23.8%. For the same compound, the inhibition in experiment [8] was 2.63%.

On to `CS(=O)(=O)Nc1ccc([N+](=O)[O-])cc1Oc1ccccc1`, for which, in experiment [1], the insulin secretion stimulation is 0.6%. Besides, in experiment [2], the viability decrease was 7.2%. In experiment [3], the tube area decrease was 11.6%. In addition, in experiment [4], the GLP1 secretion stimulation is 0.1%. Further, the inhibition of viability in experiment [5] was 15%. Also, the values for the viability decrease (inhibition) in experiment [6] and in experiment [7] were 10.5% and 17.8%, respectively. The inhibition in experiment [8] was 11.1%.

In the case of `Nc1ccc(C(=O)O)c(O)c1`, in experiment [1], the insulin secretion stimulation is 0.1%. The viability decrease in experiment [2] is -46.6%. For the same compound, the tube area decrease in experiment [3] was 15.9%. Besides, the GLP1 secretion stimulation in experiment [4] is -6%. For the same compound, the inhibition of viability in experiment [5] is -12.6%. The viability decrease (inhibition) in experiment [6] was 12.5%; in experiment [7] it was -27.1%. Besides, the inhibition in experiment [8] is 6.71%.

Regarding `O=C(O)P(=O)(O)O`, in experiment [1], the insulin secretion stimulation was 0.5%. Besides, the viability decrease in experiment [2] is -27.7%. Besides, the tube area decrease in experiment [3] is 0.7%. For the same compound, the GLP1 secretion stimulation in experiment [4] was -0.4%. The inhibition of viability in experiment [5] was -5.05%. The results for the viability decrease (inhibition) in experiment [6] and in experiment [7] were 2.3% and -16.6%, respectively. The inhibition in experiment [8] is -6.34%.
